# TDP1 cell noCPT – qHTS for Inhibitors of human tyrosyl-DNA phosphodiesterase 1 (TDP1): qHTS in cells in absence of CPT; DT40 Tdp1-/- hTDP1 cells, no CPT, ATP luminescence, 48 h; Potency, µM (doses to about 46.2 µM), hits mostly inhibitors; hit rate 15% among 420,000; also: nearly all actives have a fitted effect of over 55% in size
#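 Stably hTDP1-transfected Tdp1-null chicken DT40 cells were treated with library compounds minus camptothecin and grown for at least 48 hr at 37 °C, after which cellular ATP was quantified by luminescence.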
# DT40 TDP1 CPT – growth inhibition of DT40 Tdp1-/-;hTDP1 cells with camptothecin (screen for TDP1 inhibitors); hit rate 12% among 420,000; chicken DT40 Tdp1-/-;hTDP1 cells + 20 nM CPT, ATP luminescence, 48 h; AID 686979; Potency, µM (highest dose often 46.2 µM), usual class: inhibitors; also: nearly all actives have a fitted effect of over 55% in size
#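 Cell growth measured by CellTiter-Glo luminescence after a minimum 48 h, 37 C compound exposure with 20 nM CPT in Tdp1-knockout DT40 cells stably expressing hTDP1, seeded 400/well; qHTS titration format.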
# HT1080NT lethal – kills 2HG-producing HT-1080-NT fibrosarcoma cells; AID 686970; hit rate 1.6% among 360,000; HT-1080-NT fibrosarcoma viability, CellTiter-Glo ATP luminescence, 48 h; Potency, µM (series often up to 46.1 µM), most hits filed as cytotoxic;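 also: NT is the 2HG producing partner of a matched IDH1 knockdown line; nearly all actives have a fitted effect of over 55% in size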
#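 Compounds were tested in concentration-response format on HT-1080-NT cells for 48 hours at 37 degrees C. Cell viability came from CellTiter-Glo luminescence; curves were classified by r2, response magnitude and activity.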
# KB-3-1 tox – kills parental KB-3-1 adenocarcinoma cells. KB-3-1 viability, CellTiter-Glo ATP luminescence, 72 h. Potency, µM (series often up to 46.1 µM), most hits filed as cytotoxic. hit rate 1.4% among 400,000; also: nearly all actives have a fitted effect of over 60% in size
#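 Viability of parental KB-3-1 cells, measured by CellTiter-Glo luminescence, followed a 72 h incubation at 37 °C with pinned compounds in phenol-red-free DMEM containing 10% FBS.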
# HT1080 IDH1KD tx – kills HT-1080 cells with IDH1 knockdown; hit rate 2% among 360,000; Potency, µM (top dose mostly 46.1 µM), hits mostly cytotoxic; HT-1080 IDH1 knockdown viability, ATP luminescence, 48 h
#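 % activity derives from luminescence (CellTiter-Glo), normalised to DMSO and no-cell wells. HT-1080-IDH1KD cells, 750/well, had 48 h compound exposure at 37 °C.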
# KB-V1 MDR tox – KB-V1 MDR subline cytotoxicity; KB-V1 MDR cells viability, CellTiter-Glo, 72 h; Potency, µM (top dose mostly 46.1 µM), actives largely listed as cytotoxic; hit rate 3.4% among 400,000; AID 1347076; also: nearly all actives have a fitted effect of over 60% in size
#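 Drug-selected KB-V1 cells, grown in DMEM lacking phenol red with 10% FBS, receive compound titrations; after three days at 37 degrees C, surviving cell ATP is quantified by CellTiter-Glo luminescence and responses normalized and curve-fitted.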
# Numbers stand for hits; . = inactive; ? = inconclusive; / = no result given; ! = not confirmed by another sample; [ ] = remark or other dose. A selection: hits, their analogues and other compounds. The true share with any hit is near 19%. Calls follow the shape of the dose curve; as a rule, active = well fitted curve in the direction sought with a large enough effect; inconclusive = small, poorly fitted or top-dose-only effect, or another doubt; inactive = no such curve, though single readings can be large; an effect the other way counts as inactive or inconclusive.
SMILES,TDP1 cell noCPT,DT40 TDP1 CPT,HT1080NT lethal,KB-3-1 tox,HT1080 IDH1KD tx,KB-V1 MDR tox
COc1ccc(CCNC(=O)c2c(C)oc3ncnc(N4CCOCC4)c23)c(OC)c1,.,.,/,/,/,/
COc1ccc(-c2nc(-n3c(C)c(C(C)=O)c(C(C)=O)c3C)sc2C)cc1,23µM,21µM,.,.,.,.
CCN(CC)C1CC(=O)N(c2cccc(Cl)c2)C1=O (configuration not stated),23µM,?,.,.,?,?
O=C(NC1CCCCC1)C(c1ccncc1)n1c(=O)c(-c2ccccc2)nc2ccccc21 (configuration not stated),.,.,.,.,.,.
O=C(NC1CC1)c1cc(-c2ccc(Br)cc2)nc2ccccc12,15µM,?,.,.,.,.
Cc1ccc(NCC(=O)N/N=C/c2ccc(OC(=O)c3ccco3)cc2)cc1,.,?,?,.,?,.
CCC(C(=O)NCc1ccccc1OC)n1nc(C)n2c(cc3sccc32)c1=O (configuration not stated),?,?,/,.,/,.
Cc1cccc(NC(=O)Cn2c(=O)n(Cc3ccco3)c(=N)c3c4c(sc32)COC(C)(C)C4)c1,?,?,.,.,.[9.24 µM],.
O=S(=O)(c1ccc2[nH]c3c(c2c1)CCCC3)N1CCCCC1,23µM,?,.,.,.,.
CCCNC(=O)CN1C(=O)NC(c2ccccc2)(c2ccccc2)C1=O,.,.,.,.,.,.
O=C(CCSCc1ccc(Cl)cc1)NCc1cccnc1,.,.,.,.,.,.
O=C1C=CC(=O)N1c1ccc(O)cc1,2.3µM,2.6µM,.,.,.,?
COc1cccc(/C=C2\SC(=S)N(CCC(=O)NCCc3ccc(O)cc3)C2=O)c1,?,18.4µM,?,?,?,?
COc1cccc(-c2nc3c(C#N)c[nH]n3c2NC2CCC(C)CC2)c1 (configuration not stated),?,?,/,.,/,.
COCC(=O)N(CCN(C)C)Cc1cc2cc3c(cc2nc1Cl)OCO3,.,.,.,.,.,.
COc1ccc(C2CC(=O)Nc3c2c(=O)n(C)c2nc4ccccc4n32)cc1 (configuration not stated),/,/,/,.,/,.
Cc1[nH]n(-c2ccccc2)c(=O)c1C(=O)Nc1ccccc1,16.4µM,8.2µM,.,.,.,.
Cc1ccc(NC(=O)c2cnc(N3CCCCC3)c3ccccc23)c(C)c1,.,?,/,.,/,.
C/C(=N/Nc1ccc(C(=O)c2c(C)cc3ccccn23)cc1[N+](=O)[O-])c1ccc(O)cc1,?,18µM,.,.,.,.
COC(CNC(=O)c1ccc2c3c(onc13)-c1ccccc1C2=O)OC,3.3µM,2.9µM,23µM,?,?,.
COc1cc(/C=C2\CCC(C)C3=C(c4cc(OC)c(OC)c(OC)c4)C(C#N)=C(N)OC32)cc(OC)c1OC (configuration not stated),3.66µM,2.59µM,.,?,?,.
CCN(Cc1ccccc1)C(=O)CCS(=O)(=O)c1ccc2c(c1)CCN2C(C)=O,?,?,.,.,.,.
Cc1noc(C)c1CSc1nnc(-c2ccccc2F)n1CCc1ccccc1,?,18.4µM,.,.,.,?
O=S(=O)(c1ccc(F)cc1)N1CCN(Cc2ccccn2)CC1,.,.,.,?,.,.
CCN(C(=O)C(NS(=O)(=O)c1cccc2nsnc12)c1ccccc1)c1ccccc1 (configuration not stated),23µM,?,/,.,/,.

# Source: PubChem (National Center for Advancing Translational Sciences (NCATS))
